From PubChem BioAssay (NCATS)
Where “and” joins values, the source holds several entries; their conditions need not be identical. Identical values can stand only once. Records with an inconclusive call do not appear. Calls of active or inactive are those of the source. Unless noted, calls come from the whole dose curve; as a rule, active = well fitted curve in the direction sought with a large enough effect; inconclusive = small, poorly fitted or top-dose-only effect, or another doubt; inactive = no such curve, though single readings can be large; an effect the other way counts as inactive or inconclusive.

Columns and labels:
[1] = molecular target: Cellular tumor antigen p53 (Homo sapiens) (UniProt P04637); assay: Primary qHTS for small molecule compounds that upregulate eGFP-tagged delta133p53alpha (in N-terminal) cells. (AID 2060322); conditions: NCI-H358 eGFP-delta133p53alpha fluorescence, 24 h; activation: hits give high values;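 note: series mostly up to about 56 µM; 0% = DMSO vehicle and 100% = reference activator; nearly all actives have a fitted effect of over 75% in size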
Sequence of Cellular tumor antigen p53 (Homo sapiens) (P04637 whole entry, looked up): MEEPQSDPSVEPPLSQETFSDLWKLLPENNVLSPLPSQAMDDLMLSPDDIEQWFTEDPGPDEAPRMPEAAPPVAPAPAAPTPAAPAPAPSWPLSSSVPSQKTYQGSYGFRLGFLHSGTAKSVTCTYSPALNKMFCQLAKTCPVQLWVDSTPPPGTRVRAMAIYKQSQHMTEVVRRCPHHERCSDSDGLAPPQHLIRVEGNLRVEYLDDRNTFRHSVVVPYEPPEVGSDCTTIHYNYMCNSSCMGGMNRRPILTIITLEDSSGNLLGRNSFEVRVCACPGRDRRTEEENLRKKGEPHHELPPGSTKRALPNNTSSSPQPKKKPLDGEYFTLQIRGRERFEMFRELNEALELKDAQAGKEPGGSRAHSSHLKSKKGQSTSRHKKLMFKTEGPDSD
Summary of the method: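 NCI-H358 cells pre-induced 24 h with 10 ng/ml doxycycline to express N-terminal eGFP-delta133p53alpha, then dosed 24 h at 37C without doxycycline; fixed, Hoechst-stained, GFP intensity by laser scanning cytometry, normalized to DMSO (0%) and 57.5 uM 5-azacytidine (100%).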

[2] = molecular target: Cellular tumor antigen p53 (Homo sapiens) (UniProt P04637); assay: Primary qHTS for small molecule compounds that upregulate eGFP-tagged delta133p53alpha (in C-terminal) cells. (AID 2060324);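 note: 0% = DMSO wells and 100% = 57.5 µM 5-azacytidine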
Summary of the method: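 NCI-H358 cells pre-induced 24 h with 100 ng/ml doxycycline to express delta133p53alpha-eGFP, then dosed in doxycycline-free medium for 24 h at 37C. Fixed, Hoechst-stained; GFP intensity by laser scanning cytometry, normalized to DMSO wells.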

[3] = molecular target: Aldehyde dehydrogenase, mitochondrial (Homo sapiens) (UniProt P05091); assay: qHTS for Inhibitors of the Aldehyde Dehydrogenase Family (ALDH2) Validation screens (AID 2061302; active = well fitted inhibition curve with a large enough effect; title and protocol of this record describe different tests;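 note: plate controls were DMSO vehicle for no effect and maximal DPI positive control response for full effect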)
[4] = molecular target: Retinaldehyde dehydrogenase 3 (Homo sapiens) (UniProt P47895); assay: qHTS for Inhibitors of the Aldehyde Dehydrogenase Family (ALDH1A3) Validation screen (AID 2061312); note: % is set by controls: 0 for no effect and ±100 for the full control effect; nearly all actives have a fitted effect of over 45% in size
[5] = BET inhibitor-based combinations targeting novel dependencies in MECOM-rearranged (r) AML: SET-2 cell line (AID 2202231); conditions: SET-2 AML cells viability, CellTiter-Glo luminescence, 48 h; viability: hits give low values, concentration not given here; note: nearly all actives have a fitted effect of over 35% in size; note: potency is the fitted concentration of half-maximal effect;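 for viability: plate controls were DMSO treated cells for no effect and wells without cells for full effect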
Summary of the method: (§1)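 AML cell lines seeded at 500 cells/well, treated with 11-point dose curves for 48 h. Viability by CellTiter-Glo luminescence, normalised to DMSO and empty wells; activity expressed as AUC and per-cell-line Z-transformed AUC.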

[6] = BET inhibitor-based combinations targeting novel dependencies in MECOM-rearranged (r) AML: OCI-AML3 cell line (AID 2202232); conditions: Potency: OCI-AML3 viability; note: nearly all actives have a fitted effect of over 35% in size; note: potency is the fitted concentration of half-maximal effect
Summary of the method: as §1

[7] = BET inhibitor-based combinations targeting novel dependencies in MECOM-rearranged (r) AML: MV-4-11 cell line (AID 2202233); note: nearly all actives have a fitted effect of over 45% in size; note: potency is the fitted concentration of half-maximal effect
Summary of the method: (§2)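 Cells at 500/well were exposed for 48 hr to MIPE v5.0 drugs as 11-point dose curves. Viability was read by CellTiter-Glo luminescence and normalized to DMSO and empty-well controls. Activity was expressed as AUC and per-cell-line Z-AUC.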

[8] = BET inhibitor-based combinations targeting novel dependencies in MECOM-rearranged (r) AML: HNT-34 cell line (AID 2202234); note: nearly all actives have a fitted effect of over 35% in size; note: potency is the fitted concentration of half-maximal effect
Summary of the method: as §2

[9] = BET inhibitor-based combinations targeting novel dependencies in MECOM-rearranged (r) AML: UCSD-AML1 cell line (AID 2202235);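 note: series mostly up to about 46 µM; plate controls were DMSO vehicle wells for no effect and blank wells for full effect; nearly all actives have a fitted effect of over 40% in size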
Summary of the method: as §2

[10] = BET inhibitor-based combinations targeting novel dependencies in MECOM-rearranged (r) AML: AML-191 cell line (AID 2202236;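 note: plate controls were vehicle wells for no effect and wells without cells for full effect; nearly all actives have a fitted effect of over 35% in size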)
Summary of the method: as §1

[11] = BET inhibitor-based combinations targeting novel dependencies in MECOM-rearranged (r) AML: AML-194 cell line (AID 2202237;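 note: plate controls were vehicle wells for no effect and wells without cells for full effect; nearly all actives have a fitted effect of over 40% in size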)
Summary of the method: as §1

C=C1C[C@@]23CC[C@H]4[C@@](C)(CCC[C@@]4(C)C(=O)OC4OC(CO)C(O)C(O)C4O)[C@@H]2CC[C@]1(OC1OC(CO)C(O)C(O)C1OC1OC(CO)C(O)C(O)C1O)C3 (some centres undefined)
inactive: activation [1] -5.25% | Potency [2] | Potency [3] | Potency [4]

O=C(O)CC1CCCc2ccccc2C1O (centres undefined)
inactive: activation [1] 5.92% | Potency [2] | Potency [3] | Potency [4]

CCN1CCC[C@H]1CNC(=O)c1c(O)c(Cl)cc(Cl)c1OC
inactive: activation [1] -10% and -6.2% | Potency [2] | Potency [3] | Potency [4]

CCCCC1C(=O)N(c2ccccc2)N(c2ccccc2)C1=O
inactive: activation [1] 10% and 16.7% | Potency [2] | Potency [3] | Potency [4]

COc1cccc(C(=O)NCCN2CCN(c3ccc(Cl)cc3)CC2)c1
inactive: activation [1] -34.4% | Potency [2] | Potency [3] | Potency [4]

CCCCCCCCCCCCCCSCC(=O)O
inactive: activation [1] -11% | Potency [2] | Potency [3] | Potency [4]

O=C(c1ccc(OCCCc2cnc[nH]2)cc1)C1CC1
inactive: activation [1] 6.88% | Potency [2] | Potency [3] | Potency [4]

CSc1ccccc1N1CCN(CCCCCC(=O)NC2CCCc3ccccc32)CC1 (centres undefined)
inactive: activation [1] -61.7% | Potency [2] | Potency [3] | Potency [4]

CNCCC(Oc1ccccc1OC)c1ccccc1 (centres undefined)
inactive: activation [1] -3.68% | Potency [2] | Potency [3] | Potency [4]

NC(N)=NC(=O)c1nc(Cl)c(N2CCCCCC2)nc1N
inactive: activation [1] -39.1% | Potency [2] | Potency [3] | Potency [4]

C[C@]12C=CC(=O)C=C1CC[C@H]1[C@@H]3C[C@@H](O)[C@](O)(C(=O)CO)[C@@]3(C)C[C@H](O)[C@@]12F
inactive: activation [1] 10.9% and -4.1% | Potency [2] | Potency [3] | Potency [4]

O=C(NCCN1CCOCC1)c1ccc(Cl)cc1
inactive: activation [1] -2.82% and -8.35% | Potency [2] | Potency [3] | Potency [4]

C[C@]12CCC(=O)C=C1CC[C@@H]1[C@@H]2C(=O)C[C@@]2(C)[C@H]1CC[C@]2(O)C(=O)CO
inactive: activation [1] 0.837% and -9.81% | Potency [2] | Potency [3] | Potency [4]

CCNC(=O)N1CCN(CCCC(c2ccc(F)cc2)c2ccc(F)cc2)CC1
inactive: activation [1] -22% and -43.5% | Potency [2] | Potency [3] | Potency [4]

CC(C)CC(NP(=O)(O)O[C@@H]1O[C@@H](C)[C@H](O)[C@@H](O)[C@H]1O)C(=O)NC(Cc1c[nH]c2ccccc12)C(=O)O (some centres undefined)
inactive: activation [1] -14.9% | Potency [2] | Potency [3] | Potency [4]

CCCN(CC1CC1)c1nc(C)nc(Nc2c(Cl)cc(Cl)cc2Cl)c1Cl
inactive: activation [1] -22.7% | Potency [2] | Potency [3] | Potency [4]

COc1cc(Cc2cnc(N)nc2N)cc(OC)c1OC
inactive: activation [1] -5.08% and -24.5% | Potency [2] | Potency [3] | Potency [4]

Nc1ncnc2c1ncn2[C@@H]1O[C@H](CO)[C@@H](O)[C@H]1O
inactive: activation [1] 6.69% and -13% | Potency [2] | Potency [3] | Potency [4] | viability [5] 126% | Potency [6] | Potency [7] | Potency [8] | Potency [9] | Potency [10] | Potency [11]

Cc1cnc(C(=O)NCCc2ccc(S(=O)(=O)NC(=O)NC3CCCCC3)cc2)cn1
inactive: activation [1] -31.3% and -14.1% and 0.362% | Potency [2] | Potency [3] | Potency [4] | viability [5] 105% | Potency [6] | Potency [7] | Potency [8] | Potency [10]

Nc1nnc(-c2cccc(Cl)c2Cl)c(N)n1
inactive: activation [1] 5.86% and 2.46% and -39.9% | Potency [2] | Potency [3] | Potency [4] | viability [5] 116% | Potency [6] | Potency [7] | Potency [8] | Potency [9] | Potency [10] | Potency [11]

CCN(CC)CC(=O)Nc1c(C)cccc1C
inactive: activation [1] -3.35% and -7.58% | Potency [2] | Potency [3] | Potency [4]

Nc1nc2c(ncn2COC(CO)CO)c(=O)[nH]1
inactive: activation [1] -11.7% | Potency [2] | Potency [3] | Potency [4] | viability [5] 113% | Potency [6] | Potency [7] | Potency [8] | Potency [9] | Potency [10]

NS(=O)(=O)c1cc2c(cc1Cl)NC=NS2(=O)=O
inactive: activation [1] -10% and -6.71% and -22.3% | Potency [2] | Potency [3] | Potency [4] | viability [5] 111% | Potency [6] | Potency [7] | Potency [8] | Potency [9] | Potency [10] | Potency [11]

Nc1nc2c(ncn2COCCO)c(=O)[nH]1
inactive: activation [1] 6.69% and 13.1% | Potency [2] | Potency [3] | Potency [4] | viability [5] 125% | Potency [6] | Potency [7] | Potency [8] | Potency [9] | Potency [10] | Potency [11]

C1COC(NC(C2CC2)C2CC2)=N1
inactive: activation [1] 11% and 4.18% | Potency [2] | Potency [3] | Potency [4] | viability [5] 117% | Potency [6] | Potency [7] | Potency [8] | Potency [9] | Potency [10] | Potency [11]

Clc1ccccc1C(c1ccccc1)(c1ccccc1)n1ccnc1
inactive: activation [1] -9.6% and -24.2% | Potency [2] | Potency [3] | Potency [4]
active: Potency [5] 18.6 µM | Potency [6] 16.6 µM | Potency [7] 18.6 µM | Potency [8] 18.6 µM
